Measured values reported in PubChem BioAssay (NCATS).
Results filed as inconclusive are left out. Calls of active or inactive are those of the source. Calls follow the shape of the dose curve; as a rule, active = well fitted curve in the direction sought with a large enough effect; inconclusive = small, poorly fitted or top-dose-only effect, or another doubt; inactive = no such curve, though single readings can be large; an effect the other way counts as inactive or inconclusive.

How the values were obtained:
NIH3T3 [1] = test: Cytotoxic Profiling of Annotated Libraries Using Quantitative High-Throughput Screening (AID 1296008); settings: Five cell lines viability, CellTiter-Glo ATP luminescence, 48-72 h; hits give low values; also: nearly all actives have a fitted effect of over 60% in size
How it was run: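 Cytotoxicity was measured as CellTiter-Glo ATP luminescence, read after 10 min at room temperature. Compound treatment of the cells lasted 48 or 72 hr at 37 degrees Celsius in a qHTS format.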

MCC-13 = test: qHTS assay to identify novel small-molecules to repurpose for Merkel cell carcinoma treatment (AID 1296009); settings: MCC and control cell lines, CellTiter-Glo viability, 72 h; series mostly up to 46 µM; also: nearly all actives have a fitted effect of over 60% in size
How it was run: (§1)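 72 hr, 37 degree celsius; NPC 8-pt / MIPE 11-pt dose response; compound pinned in DMSO; CellTiter-Glo, 10 min RT, luminescence; normalized to no-cell and DMSO controls.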

MCC-26 = test: as above; settings: MCC and control cell lines, CellTiter-Glo viability, 72 h; series mostly up to 46 µM
How it was run: as §1

MKL-1 = test: as above; settings: MCC and control cell lines, CellTiter-Glo viability, 72 h; series mostly up to 46 µM
How it was run: as §1

MKL-2 = test: as above; settings: MCC and control cell lines, CellTiter-Glo viability, 72 h; series mostly up to 46 µM
How it was run: as §1

UISO = test: as above; settings: MCC and control cell lines, CellTiter-Glo viability, 72 h; series mostly up to 46 µM
How it was run: as §1

WaGa = test: as above; settings: MCC and control cell lines, CellTiter-Glo viability, 72 h; series mostly up to 46 µM
How it was run: as §1

C33A = test: Primary qHTS to identify gynecologic anti-cancer compounds using libraries of approved drugs and bioactive compounds (AID 1345084); settings: Gynecologic cancer cell panel viability, ATPlite luminescence, 48 h; series mostly up to 57.5 µM; also: nearly all actives have a fitted effect of over 55% in size
How it was run: (§2)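 Five-concentration response, 48 h; readout is ATP-driven luciferase luminescence.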

CAOV3 = test: as above; settings: Gynecologic cancer cell panel viability, ATPlite luminescence, 48 h; series mostly up to 57.5 µM
How it was run: as §2

CASKI = test: as above; settings: Gynecologic cancer cell panel viability, ATPlite luminescence, 48 h; series mostly up to 57.5 µM
How it was run: as §2

Es-2 = test: as above; settings: Gynecologic cancer cell panel viability, ATPlite luminescence, 48 h; series mostly up to 57.5 µM
How it was run: as §2

HeLa = test: as above; settings: Gynecologic cancer cell panel viability, ATPlite luminescence, 48 h; series mostly up to 57.5 µM
How it was run: as §2

Hek293T = test: as above; settings: Gynecologic cancer cell panel viability, ATPlite luminescence, 48 h, control line for the selectivity index; series mostly up to 57.5 µM
How it was run: as §2

JEG-3 = test: as above; settings: Gynecologic cancer cell panel viability, ATPlite luminescence, 48 h; series mostly up to 57.5 µM
How it was run: as §2

OV90 = test: as above; settings: Gynecologic cancer cell panel viability, ATPlite luminescence, 48 h; series mostly up to 57.5 µM
How it was run: as §2

PA-1 = test: as above; settings: Gynecologic cancer cell panel viability, ATPlite luminescence, 48 h; series mostly up to 57.5 µM
How it was run: as §2

SKOV3 = test: as above; settings: Gynecologic cancer cell panel viability, ATPlite luminescence, 48 h; series mostly up to 57.5 µM
How it was run: as §2

NIH3T3 [2] = test: qHTS assay to identify novel small-molecules to repurpose for Merkel cell carcinoma treatment (AID 1296009); settings: MCC and control cell lines, CellTiter-Glo viability, 72 h; at 44.8 µM (top of the series) unless noted; also: nearly all actives have a fitted effect of over 60% in size
How it was run: as §1
% is scaled to controls: 0 for no effect and ±100 for the full control effect.

CC(O)CCCCn1c(=O)c2c(ncn2C)n(C)c1=O (stereo not drawn)
inactive: max response (NIH3T3 [1]) 4.47% | outcome (MCC-13) | outcome (MCC-26) | outcome (MKL-1) | outcome (MKL-2) | outcome (UISO) | outcome (WaGa) | outcome (C33A) | outcome (CAOV3) | outcome (CASKI) | outcome (Es-2) | outcome (HeLa) | outcome (Hek293T) | outcome (JEG-3) | Potency (OV90) | outcome (PA-1) | outcome (SKOV3)

Cc1c(I)c(=O)n(-c2ccccc2)n1C
inactive: outcome (NIH3T3 [1]) | outcome (MCC-13) | outcome (MCC-26) | outcome (MKL-1) | outcome (MKL-2) | outcome (NIH3T3 [2]) | outcome (UISO) | outcome (WaGa) | outcome (C33A) | outcome (CAOV3) | outcome (CASKI) | outcome (Es-2) | outcome (HeLa) | outcome (Hek293T) | outcome (JEG-3) | Potency (OV90) | outcome (PA-1) | outcome (SKOV3)

OC(CCN1CCCC1)(c1ccccc1)C1CCCCC1 (stereo not drawn)
inactive: outcome (NIH3T3 [1]) | outcome (MCC-13) | outcome (MCC-26) | outcome (MKL-1) | outcome (MKL-2) | outcome (NIH3T3 [2]) | outcome (UISO) | outcome (WaGa) | outcome (C33A) | outcome (CAOV3) | outcome (CASKI) | outcome (Es-2) | outcome (HeLa) | outcome (Hek293T) | outcome (JEG-3) | outcome (PA-1) | outcome (SKOV3)

CCN(CC)CCOC(=O)C(c1ccccc1)c1ccccc1
inactive: max response (NIH3T3 [1]) -4.35% | outcome (MCC-13) | outcome (MCC-26) | outcome (MKL-1) | outcome (MKL-2) | outcome (UISO) | outcome (WaGa) | outcome (C33A) | outcome (CAOV3) | outcome (CASKI) | outcome (Es-2) | outcome (HeLa) | outcome (Hek293T) | outcome (JEG-3) | Potency (OV90) | outcome (PA-1) | outcome (SKOV3)

CCOc1ccc(C(=O)OCCN(CC)CC)cc1
inactive: max response (NIH3T3 [1]) -1.32% | outcome (MCC-13) | outcome (MCC-26) | outcome (MKL-1) | outcome (MKL-2) | outcome (UISO) | outcome (WaGa) | outcome (C33A) | outcome (CAOV3) | outcome (CASKI) | outcome (Es-2) | outcome (HeLa) | outcome (Hek293T) | outcome (JEG-3) | Potency (OV90) | outcome (PA-1) | outcome (SKOV3)

NS(=O)(=O)c1cc2c(cc1C(F)(F)F)NCNS2(=O)=O
inactive: max response (NIH3T3 [1]) -4.18% | outcome (MCC-13) | outcome (MCC-26) | outcome (MKL-1) | outcome (MKL-2) | outcome (UISO) | outcome (WaGa) | outcome (C33A) | outcome (CAOV3) | outcome (CASKI) | outcome (Es-2) | outcome (HeLa) | outcome (Hek293T) | outcome (JEG-3) | Potency (OV90) | outcome (PA-1) | outcome (SKOV3)

O=C(c1ccccc1)C(O)c1ccccc1 (stereo not drawn)
inactive: outcome (NIH3T3 [1]) | outcome (MCC-13) | outcome (MCC-26) | outcome (MKL-1) | outcome (MKL-2) | outcome (NIH3T3 [2]) | outcome (UISO) | outcome (WaGa) | outcome (C33A) | outcome (CAOV3) | outcome (CASKI) | outcome (Es-2) | outcome (HeLa) | outcome (Hek293T) | outcome (JEG-3) | Potency (OV90) | outcome (PA-1) | outcome (SKOV3)

CCCCCC(C)N (stereo not drawn)
inactive: max response (NIH3T3 [1]) 3.25% | outcome (MCC-13) | outcome (MKL-1) | outcome (MKL-2) | outcome (UISO) | outcome (WaGa) | outcome (C33A) | outcome (CASKI) | outcome (Es-2) | outcome (HeLa) | outcome (Hek293T) | outcome (JEG-3) | Potency (OV90) | outcome (PA-1) | outcome (SKOV3)

NC(=O)CC[C@@H](N)C(=O)O
inactive: max response (NIH3T3 [1]) 0.058% | outcome (MCC-13) | outcome (MCC-26) | outcome (MKL-1) | outcome (MKL-2) | outcome (UISO) | outcome (WaGa) | outcome (C33A) | outcome (CAOV3) | outcome (CASKI) | outcome (Es-2) | outcome (HeLa) | outcome (Hek293T) | outcome (JEG-3) | Potency (OV90) | outcome (PA-1) | outcome (SKOV3)

CCCCCCCCCCCCCCCCCCO
inactive: outcome (NIH3T3 [1]) | outcome (MCC-13) | outcome (MCC-26) | outcome (MKL-1) | outcome (MKL-2) | outcome (NIH3T3 [2]) | outcome (UISO) | outcome (WaGa) | outcome (C33A) | outcome (CAOV3) | outcome (CASKI) | outcome (Es-2) | outcome (HeLa) | outcome (Hek293T) | outcome (JEG-3) | Potency (OV90) | outcome (SKOV3)

O=C(O)[C@@H]1[C@H]2C[C@H]3c4[nH]c5ccccc5c4CCN3C[C@@H]2CC[C@@H]1O
inactive: outcome (NIH3T3 [1]) | outcome (MCC-13) | outcome (MCC-26) | outcome (MKL-1) | outcome (MKL-2) | outcome (NIH3T3 [2]) | outcome (UISO) | outcome (WaGa) | outcome (C33A) | outcome (CAOV3) | outcome (CASKI) | outcome (Es-2) | outcome (HeLa) | outcome (Hek293T) | outcome (JEG-3) | outcome (PA-1) | outcome (SKOV3)

Cc1[nH]c(C)c(Cl)c(=O)c1Cl
inactive: max response (NIH3T3 [1]) -10.7% | outcome (MCC-13) | outcome (MCC-26) | outcome (MKL-1) | outcome (MKL-2) | outcome (UISO) | outcome (WaGa) | outcome (C33A) | outcome (CAOV3) | outcome (CASKI) | outcome (Es-2) | outcome (HeLa) | outcome (Hek293T) | outcome (JEG-3) | Potency (OV90) | outcome (PA-1) | outcome (SKOV3)

O=C(CCBr)N1CCN(C(=O)CCBr)CC1
inactive: outcome (NIH3T3 [1]) | outcome (MCC-13) | outcome (MCC-26) | outcome (MKL-1) | outcome (MKL-2) | outcome (NIH3T3 [2]) | outcome (UISO) | outcome (WaGa) | outcome (C33A) | outcome (CASKI) | outcome (Es-2) | outcome (HeLa) | outcome (Hek293T) | outcome (JEG-3) | Potency (OV90) | outcome (PA-1)

O=C1c2ccccc2S(=O)(=O)N1CCCCN1CCN(c2ncccn2)CC1
inactive: outcome (NIH3T3 [1]) | outcome (MCC-13) | outcome (MCC-26) | outcome (MKL-1) | outcome (MKL-2) | outcome (NIH3T3 [2]) | outcome (UISO) | outcome (WaGa) | outcome (C33A) | outcome (CAOV3) | outcome (CASKI) | outcome (Es-2) | outcome (HeLa) | outcome (Hek293T) | outcome (JEG-3) | Potency (OV90) | outcome (PA-1) | outcome (SKOV3)
